Data on 24 compounds can be found in PubChem BioAssay (NCATS).

For assay [1], the target named is Cellular tumor antigen p53 (Homo sapiens) (UniProt P04637). The assay can be described thus: Primary qHTS for small molecule compounds that upregulate eGFP-tagged delta133p53alpha (in N-terminal) cells. (AID 2060322).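 Further: cells pre-induced with doxycycline then dosed without doxycycline; series mostly up to about 56 µM; 0% = DMSO vehicle and 100% = reference activator; nearly all actives have a fitted effect of over 75% in size.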 The conditions noted are these: NCI-H358 eGFP-delta133p53alpha fluorescence, 24 h; activation: hits give high values. In short, it runs like this:
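NCI-H358 cells pre-induced 24 h with 10 ng/ml doxycycline for eGFP-delta133p53alpha, plated dox-free and exposed 24 h at 37C to titrated compounds. Fixed, Hoechst-stained; gated GFP peak intensity by laser scanning cytometry, normalized to DMSO (0%) and 57.5 uM 5-azacytidine (100%).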
Background: In qHTS, concentration-response curves come from the screen itself.

Assay [2] can be described thus: BET inhibitor-based combinations targeting novel dependencies in MECOM-rearranged (r) AML: OCI-AML3 cell line (AID 2202232). Further: nearly all actives have a fitted effect of over 35% in size. Further: potency means the concentration at half of the fitted maximal effect. The following applies: Potency: OCI-AML3 viability. The method in brief: (§1)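 Here, 11-point titrations of each agent were applied to 500 seeded cells and incubated 48 hr; CellTiter-Glo signal, scaled against DMSO and empty wells, was integrated as AUC, then Z-scored within the individual line.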

The nature of assay [3]: BET inhibitor-based combinations targeting novel dependencies in MECOM-rearranged (r) AML: MV-4-11 cell line (AID 2202233). Further: nearly all actives have a fitted effect of over 45% in size. Further: potency means the concentration at half of the fitted maximal effect. The method in brief:
(§2)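 Normalized to DMSO and empty-well controls, the luminescence data from CellTiter-Glo after 48 hr drug exposure were fitted across 11 concentrations. Reported metrics are area under the dose-response curve and its Z-transformed form.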

A short description of assay [4]: BET inhibitor-based combinations targeting novel dependencies in MECOM-rearranged (r) AML: UCSD-AML1 cell line (AID 2202235). Further: nearly all actives have a fitted effect of over 40% in size. Further: potency means the concentration at half of the fitted maximal effect. In short, it runs like this: as §2
A short description of assay [5]: BET inhibitor-based combinations targeting novel dependencies in MECOM-rearranged (r) AML: AML-194 cell line (AID 2202237; further: nearly all actives have a fitted effect of over 40% in size; further: potency means the concentration at half of the fitted maximal effect). In short, it runs like this:
as §1

Assay [6] can be described thus: BET inhibitor-based combinations targeting novel dependencies in MECOM-rearranged (r) AML: HNT-34 cell line (AID 2202234). Further: nearly all actives have a fitted effect of over 35% in size. Further: potency means the concentration at half of the fitted maximal effect. In short, it runs like this: as §2
The nature of assay [7]: BET inhibitor-based combinations targeting novel dependencies in MECOM-rearranged (r) AML: AML-191 cell line (AID 2202236; further: nearly all actives have a fitted effect of over 35% in size; further: potency means the concentration at half of the fitted maximal effect). In short, it runs like this: as §1
The target in assay [8] is Cellular tumor antigen p53 (Homo sapiens) (UniProt P04637). The assay can be described thus: Primary qHTS for small molecule compounds that upregulate eGFP-tagged delta133p53alpha (in C-terminal) cells. (AID 2060324).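 Further: 0% = DMSO wells and 100% = 57.5 µM 5-azacytidine.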 In short, it runs like this: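 Read-out: gated-cell GFP peak intensity (laser scanning cytometer), plate-normalized with DMSO as 0% activity, after 24 h compound exposure at 37C. Cells were C-terminal eGFP-tagged delta133p53alpha NCI-H358, doxycycline-induced (100 ng/ml, 24 h) before plating.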
Cellular tumor antigen p53 (Homo sapiens), sequence (P04637 whole entry, looked up): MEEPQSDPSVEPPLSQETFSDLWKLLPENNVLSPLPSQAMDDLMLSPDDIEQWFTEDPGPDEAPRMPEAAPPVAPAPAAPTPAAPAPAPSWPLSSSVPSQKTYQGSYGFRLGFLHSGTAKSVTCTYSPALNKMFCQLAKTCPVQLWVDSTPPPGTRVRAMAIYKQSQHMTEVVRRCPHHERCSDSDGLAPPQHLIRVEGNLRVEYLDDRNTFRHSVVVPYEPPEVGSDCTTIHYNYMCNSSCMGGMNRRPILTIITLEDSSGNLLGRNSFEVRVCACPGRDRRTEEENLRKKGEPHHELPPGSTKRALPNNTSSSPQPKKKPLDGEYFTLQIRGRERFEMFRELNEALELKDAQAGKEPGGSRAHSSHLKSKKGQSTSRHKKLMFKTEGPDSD

The structures appear in SMILES notation. Where “and” joins values, the source holds several entries; their conditions need not be identical. Equal values may be shown once. Inconclusive results are not listed. Unmarked numbers belong to inactive results. Calls of active or inactive are those of the source. The call rests on the fitted dose curve; in most records, active means well fitted curve in the direction sought with a large enough effect; inconclusive means small, poorly fitted or top-dose-only effect, or another doubt; inactive means no such curve, though single readings can be large; an effect the other way counts as inactive or inconclusive.

For the compound `C[C@]12CCC(=O)C=C1[C@@H]1C[C@@H]1[C@H]1[C@@H]3[C@@H]4C[C@@H]4[C@@]4(CCC(=O)O4)[C@@]3(C)CC[C@@H]12`, in assay [1], the activation is -15.3%. The figures for the Potency in assay [2] and in assay [3] were 8.33 µM (active) and 16.6 µM (active), respectively. Also, the Potency entry in assay [4] and in assay [5] was “inactive” in each case.
For `CC1(C)O[C@@H]2C[C@H]3[C@@H]4CCC5=CC(=O)C=C[C@]5(C)[C@@]4(F)[C@@H](O)C[C@]3(C)[C@]2(C(=O)CO)O1`, in assay [1], the activation is -9.6%. Also, the Potency result in assay [2], in assay [3] and in assay [4] was “inactive” each time.
With `CCCCCCNC(=O)n1cc(F)c(=O)[nH]c1=O`, in assay [1], the activation was -29.9% and -7.59%. Besides, the Potency is 1.86 µM (active) in assay [2], 1.66 µM (active) in assay [3] and 7.42 µM (active) in assay [4].
On to `O=C1CN2Cc3c(ccc(Cl)c3Cl)N=C2N1`, for which the activation in assay [1] is -11.4%. Besides, the Potency result in assay [2], in assay [3], in assay [6], in assay [4], in assay [7] and in assay [5] was “inactive” throughout.
Take `COc1ccc(-n2c(C)c([N+](=O)[O-])c3ccc(O)cc32)cc1`: in assay [1], the activation was -5.31%. The Potency entry in assay [2], in assay [4] and in assay [5] was “inactive” in each case. The Potency in assay [3] was 5.25 µM (active); in assay [7], 6.61 µM (active).
Take `CC(C)c1ccccc1Cc1cc(C(=O)Nc2ccc(S(=O)(=O)c3ccccc3C(C)(C)C)cc2)c(O)c(O)c1O`: in assay [1], the activation is -33%. Also, the Potency was 4.68 µM (active) in assay [2]; 10.5 µM (active) in assay [3]; 10.5 µM (active) in assay [4]; 9.34 µM (active) in assay [7]; 10.5 µM (active) in assay [5].
In the case of `N#CC1(c2ccc(NC(=O)c3cccnc3NCc3ccncc3)cc2)CCCC1`, the activation in assay [1] was -7.07%. Moreover, the Potency result in assay [2], in assay [4], in assay [7] and in assay [5] was “inactive” throughout. Moreover, the Potency in assay [3] is 14.8 µM (active).
For `N#Cc1cc(NC(=O)Nc2nnc(-c3ccncc3)s2)ccc1-c1cn[nH]c1`, the activation in assay [1] is -26.3%. Besides, the Potency result in assay [2], in assay [3], in assay [6], in assay [4], in assay [7] and in assay [5] was “inactive” each time.
In the case of `COc1c(C)cnc(Cn2cnc3c(Cl)nc(N)nc32)c1C`, in assay [1], the activation is -17.3%. Also, the Potency in assay [2] is 0.372 µM (active); in assay [3], 0.118 µM (active); in assay [4] it was 0.209 µM (active); in assay [7], 0.525 µM (active).
Take `C[C@]12CC[C@@H]3c4ccc(O)cc4CC[C@H]3[C@H]1[C@@H](O)[C@@H](O)[C@H]2O`: the activation in assay [1] is 9.46%. Besides, the Potency result in assay [2], in assay [3], in assay [6], in assay [4], in assay [7] and in assay [5] was “inactive” throughout.
`Nc1ncnc2c1ncn2[C@@H]1O[C@H](CO)[C@@H](O)[C@@H]1O`: in assay [1], the activation is 23.2%. Further, the Potency entry in assay [2], in assay [3], in assay [7] and in assay [5] was “inactive” in each case.
Regarding `NC1=N[C@H]2[C@H](CS[C@H]2CCCCC(=O)O)N1`, the activation in assay [1] was -4.3%. The Potency entry in assay [2], in assay [3], in assay [6], in assay [7] and in assay [5] was “inactive” in each case.
Consider `OC1CCC(Nc2ncc3nc(Nc4c(F)cc(F)cc4F)n([C@@H]4CCOC4)c3n2)CC1` (some centres undefined), for which the activation in assay [1] is 52.2%. Moreover, the Potency is 18.6 µM (active) in assay [2], 20.9 µM (active) in assay [3] and 16.6 µM (active) in assay [7]. The Potency result in assay [4] is “inactive”.
On to `CC(C)(C)OC(=O)CN(Cc1ccc(Cl)cc1)Cc1ccc([N+](=O)[O-])s1`, for which, in assay [1], the activation is -41.8%. The Potency in assay [2] is 7.42 µM (active); in assay [3], 18.6 µM (active). Further, the Potency entry in assay [7] and in assay [5] was “inactive” in each case.
On to `Cc1ccc(S(=O)(=O)OCC(=O)Nc2ccc(C(=O)O)c(O)c2)cc1`, for which the activation in assay [1] was 22.5%. Also, the Potency result in assay [2], in assay [3], in assay [6], in assay [4], in assay [7] and in assay [5] was “inactive” throughout.
On to `C[C@@H]1C(=O)O[C@H]2CC34[C@H]5C[C@@H](C(C)(C)C)C36[C@H](OC(=O)[C@@H]6O)O[C@@]4(C(=O)O5)[C@]21O` (some centres undefined), for which the activation in assay [1] is 14%. The Potency entry in assay [2], in assay [3] and in assay [4] was “inactive” each time.
For the compound `CC1=CC(=O)c2ccccc2C1=O`, the activation in assay [1] was 1.69% and -31.8%. The Potency in assay [2] is 18.6 µM (active); in assay [3], 7.42 µM (active); in assay [6], 23.5 µM (active); in assay [5], 18.6 µM (active).
For the compound `O=C(O)C1=CC(=C(c2ccc(O)c(C(=O)O)c2)c2ccc(O)c(C(=O)O)c2)C=CC1=O`, the Potency result in assay [8] was “inactive”.
Turning to `Clc1ccc(COC(Cn2ccnc2)c2ccc(Cl)cc2Cl)c(Cl)c1` (centres undefined), in assay [1], the activation is -18.8%. Besides, the Potency entry in assay [4] is “inactive”. For the same compound, in assay [5], the Potency was 26.3 µM (active).
Turning to `N#CC(c1ccc(Cl)cc1)c1c(Cl)cc(-n2ncc(=O)[nH]c2=O)cc1Cl` (centres undefined), the activation in assay [1] is -23%. The Potency result in assay [3] and in assay [5] was “inactive” in each case. Besides, the Potency in assay [7] is 16.6 µM (active).
Turning to `CCc1ccc(CCOc2ccc(CC3SC(=O)NC3=O)cc2)nc1` (centres undefined), the activation in assay [1] was 7.53% and -1.15%. The Potency in assay [5] is 5.25 µM (active).
Regarding `COc1ccc(C(=O)CC(=O)c2ccc(C(C)(C)C)cc2)cc1`, in assay [1], the activation is -17.5% and -8.43%. For the same compound, in assay [4], the Potency entry was “inactive”. Besides, the Potency in assay [7] is 20.9 µM (active).
Consider `CCC(c1ccc(O)cc1)C(CC)c1ccc(O)cc1` (centres undefined), for which the activation in assay [1] is 3.07%. Besides, the Potency entry in assay [6] and in assay [4] was “inactive” each time.
In the case of `COc1cc2ncn(-c3cc(OCc4ccccc4S(C)(=O)=O)c(C#N)s3)c2cc1OC`, the activation in assay [1] is -10.5%. For the same compound, the Potency result in assay [3], in assay [7] and in assay [5] was “inactive” in each case.
